What was measured:
Assay in all cases: log2 ratio of Biotin-Ahx-Ub-VS probe labelling (fragment/DMSO); higher = less target engagement (more negative = stronger competition), active = hit call of the paper (q ≤ 0.05, log2 ratio ≤ -1)
Conditions in all cases: compound concentration: 200 uM; treatment time: 3 h
USP34 = USP34 (UniProt Q70CQ2)
Outline: (§1)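 HEK293T lysate, 495 µg per sample in Tris/CHAPS/IGEPAL buffer with protease inhibitors, was treated in triplicate with fragment at 200 µM or vehicle for 3 h and then with Biotin-Ahx-Ub-VS at 0.5 µM final for 1 h. Labelled DUBs were NeutrAvidin-enriched, digested with LysC and trypsin, and run by diaPASEF LC-MS/MS. Spectronaut label-free quantities were global-median-normalised, and values are average log2 fragment/vehicle ratios by unpaired t-test on proteins with ≥2 unique peptides.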

USP36 = target: T1, USP36 (UniProt Q9P275)
T1 sequence (whole entry): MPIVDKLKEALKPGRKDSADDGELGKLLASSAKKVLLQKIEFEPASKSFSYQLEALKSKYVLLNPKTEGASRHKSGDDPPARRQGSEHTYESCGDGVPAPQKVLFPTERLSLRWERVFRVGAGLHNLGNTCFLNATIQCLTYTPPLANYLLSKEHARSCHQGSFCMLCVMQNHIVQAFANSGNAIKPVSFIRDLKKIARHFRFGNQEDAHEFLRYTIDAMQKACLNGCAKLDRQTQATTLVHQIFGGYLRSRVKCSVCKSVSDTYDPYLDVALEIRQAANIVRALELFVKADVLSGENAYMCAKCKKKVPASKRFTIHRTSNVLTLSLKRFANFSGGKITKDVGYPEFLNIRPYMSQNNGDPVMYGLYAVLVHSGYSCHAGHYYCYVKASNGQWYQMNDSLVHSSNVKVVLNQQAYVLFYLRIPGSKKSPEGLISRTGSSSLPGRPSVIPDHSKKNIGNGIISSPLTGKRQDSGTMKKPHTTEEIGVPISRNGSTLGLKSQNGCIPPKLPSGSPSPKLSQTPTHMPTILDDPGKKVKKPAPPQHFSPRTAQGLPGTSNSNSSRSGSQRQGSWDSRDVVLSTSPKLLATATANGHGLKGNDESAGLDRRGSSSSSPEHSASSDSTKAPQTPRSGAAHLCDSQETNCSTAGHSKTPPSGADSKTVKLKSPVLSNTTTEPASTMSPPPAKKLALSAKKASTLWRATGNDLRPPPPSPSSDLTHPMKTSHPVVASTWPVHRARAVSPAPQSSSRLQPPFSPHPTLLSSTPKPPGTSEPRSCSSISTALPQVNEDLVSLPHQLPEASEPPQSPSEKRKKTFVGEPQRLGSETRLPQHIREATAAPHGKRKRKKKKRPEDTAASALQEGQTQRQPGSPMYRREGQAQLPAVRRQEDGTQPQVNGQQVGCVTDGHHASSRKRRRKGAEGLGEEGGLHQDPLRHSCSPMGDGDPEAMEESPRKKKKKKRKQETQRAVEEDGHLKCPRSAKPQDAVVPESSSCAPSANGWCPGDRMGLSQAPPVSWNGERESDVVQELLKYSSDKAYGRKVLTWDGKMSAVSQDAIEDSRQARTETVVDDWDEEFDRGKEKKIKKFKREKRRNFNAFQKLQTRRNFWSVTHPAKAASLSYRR
Outline: as §1

USP38 = target: T2, USP38 (UniProt Q8NB14)
T2 sequence (whole entry): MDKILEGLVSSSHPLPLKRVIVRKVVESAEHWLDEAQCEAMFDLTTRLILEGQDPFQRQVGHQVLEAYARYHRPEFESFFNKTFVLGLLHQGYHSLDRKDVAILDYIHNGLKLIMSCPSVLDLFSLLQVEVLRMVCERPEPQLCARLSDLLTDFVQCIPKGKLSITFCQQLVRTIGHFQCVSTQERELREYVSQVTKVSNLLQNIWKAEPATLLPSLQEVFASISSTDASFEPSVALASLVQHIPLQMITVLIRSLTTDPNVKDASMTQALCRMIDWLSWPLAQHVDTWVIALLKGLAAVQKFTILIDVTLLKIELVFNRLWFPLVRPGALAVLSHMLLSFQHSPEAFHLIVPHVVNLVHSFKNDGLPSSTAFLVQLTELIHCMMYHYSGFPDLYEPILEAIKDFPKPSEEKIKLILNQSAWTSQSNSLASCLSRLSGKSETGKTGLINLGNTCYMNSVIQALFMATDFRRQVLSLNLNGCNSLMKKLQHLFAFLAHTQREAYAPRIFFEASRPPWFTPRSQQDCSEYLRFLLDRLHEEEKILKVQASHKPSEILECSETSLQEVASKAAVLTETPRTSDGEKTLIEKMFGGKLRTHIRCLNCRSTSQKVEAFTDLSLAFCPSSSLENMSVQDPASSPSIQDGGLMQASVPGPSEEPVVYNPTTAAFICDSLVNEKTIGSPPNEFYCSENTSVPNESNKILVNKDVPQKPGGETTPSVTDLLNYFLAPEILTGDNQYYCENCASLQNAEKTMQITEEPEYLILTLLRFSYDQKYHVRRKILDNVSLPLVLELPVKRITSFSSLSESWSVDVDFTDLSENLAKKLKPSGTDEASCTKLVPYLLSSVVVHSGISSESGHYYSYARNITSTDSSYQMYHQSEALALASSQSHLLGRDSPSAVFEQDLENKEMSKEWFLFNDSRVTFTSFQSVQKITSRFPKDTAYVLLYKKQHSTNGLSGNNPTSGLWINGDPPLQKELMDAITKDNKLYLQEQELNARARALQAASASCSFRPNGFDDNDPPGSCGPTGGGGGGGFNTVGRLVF
Outline: as §1

USP39 = target: T3, USP39 (UniProt Q53GS9)
T3 sequence (whole entry): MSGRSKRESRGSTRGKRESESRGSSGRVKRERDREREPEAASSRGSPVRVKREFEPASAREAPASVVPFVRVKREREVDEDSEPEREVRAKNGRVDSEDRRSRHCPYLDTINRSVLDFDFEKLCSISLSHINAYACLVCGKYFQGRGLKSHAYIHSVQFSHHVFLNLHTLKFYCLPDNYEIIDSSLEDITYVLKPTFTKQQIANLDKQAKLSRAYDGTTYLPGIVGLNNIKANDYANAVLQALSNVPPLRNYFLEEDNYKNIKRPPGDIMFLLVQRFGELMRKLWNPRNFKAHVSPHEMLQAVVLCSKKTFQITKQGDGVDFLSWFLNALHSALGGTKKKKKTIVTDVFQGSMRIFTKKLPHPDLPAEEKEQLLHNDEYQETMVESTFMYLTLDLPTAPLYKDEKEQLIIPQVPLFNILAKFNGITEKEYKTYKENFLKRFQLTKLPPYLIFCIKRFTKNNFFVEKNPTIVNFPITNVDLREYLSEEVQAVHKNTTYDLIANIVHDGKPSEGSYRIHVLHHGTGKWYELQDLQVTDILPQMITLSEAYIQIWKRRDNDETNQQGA
Outline: as §1

USP4 = target: T4, USP4 (UniProt Q13107)
T4 sequence (whole entry): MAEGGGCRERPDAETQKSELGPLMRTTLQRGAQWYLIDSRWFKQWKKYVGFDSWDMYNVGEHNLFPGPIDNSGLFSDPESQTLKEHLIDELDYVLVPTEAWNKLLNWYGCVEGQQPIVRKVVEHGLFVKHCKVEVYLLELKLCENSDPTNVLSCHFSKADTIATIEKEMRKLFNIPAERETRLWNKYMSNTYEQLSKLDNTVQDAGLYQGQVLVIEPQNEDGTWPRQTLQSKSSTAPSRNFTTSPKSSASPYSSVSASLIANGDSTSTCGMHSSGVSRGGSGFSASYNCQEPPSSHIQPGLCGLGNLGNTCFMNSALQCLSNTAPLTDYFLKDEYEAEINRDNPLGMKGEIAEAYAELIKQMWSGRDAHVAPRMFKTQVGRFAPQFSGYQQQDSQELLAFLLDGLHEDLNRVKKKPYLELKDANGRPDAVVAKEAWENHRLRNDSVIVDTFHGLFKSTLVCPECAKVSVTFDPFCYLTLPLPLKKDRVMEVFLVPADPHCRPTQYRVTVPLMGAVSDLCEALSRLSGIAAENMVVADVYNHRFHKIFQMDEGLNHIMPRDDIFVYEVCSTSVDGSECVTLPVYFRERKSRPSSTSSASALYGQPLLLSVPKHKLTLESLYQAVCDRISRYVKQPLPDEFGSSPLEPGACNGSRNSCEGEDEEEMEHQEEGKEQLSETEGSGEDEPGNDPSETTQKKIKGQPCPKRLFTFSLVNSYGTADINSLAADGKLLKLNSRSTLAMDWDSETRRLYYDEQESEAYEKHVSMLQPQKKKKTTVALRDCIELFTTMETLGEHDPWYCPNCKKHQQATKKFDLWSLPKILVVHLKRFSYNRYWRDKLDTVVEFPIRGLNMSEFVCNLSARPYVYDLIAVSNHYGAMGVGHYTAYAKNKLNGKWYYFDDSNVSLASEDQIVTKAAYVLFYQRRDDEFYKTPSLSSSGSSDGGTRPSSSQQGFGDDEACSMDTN
Outline: as §1

Measured: log2 ratio of Biotin-Ahx-Ub-VS probe labelling

Sequence of USP34 (Q70CQ2 whole entry, the tested form may be a part): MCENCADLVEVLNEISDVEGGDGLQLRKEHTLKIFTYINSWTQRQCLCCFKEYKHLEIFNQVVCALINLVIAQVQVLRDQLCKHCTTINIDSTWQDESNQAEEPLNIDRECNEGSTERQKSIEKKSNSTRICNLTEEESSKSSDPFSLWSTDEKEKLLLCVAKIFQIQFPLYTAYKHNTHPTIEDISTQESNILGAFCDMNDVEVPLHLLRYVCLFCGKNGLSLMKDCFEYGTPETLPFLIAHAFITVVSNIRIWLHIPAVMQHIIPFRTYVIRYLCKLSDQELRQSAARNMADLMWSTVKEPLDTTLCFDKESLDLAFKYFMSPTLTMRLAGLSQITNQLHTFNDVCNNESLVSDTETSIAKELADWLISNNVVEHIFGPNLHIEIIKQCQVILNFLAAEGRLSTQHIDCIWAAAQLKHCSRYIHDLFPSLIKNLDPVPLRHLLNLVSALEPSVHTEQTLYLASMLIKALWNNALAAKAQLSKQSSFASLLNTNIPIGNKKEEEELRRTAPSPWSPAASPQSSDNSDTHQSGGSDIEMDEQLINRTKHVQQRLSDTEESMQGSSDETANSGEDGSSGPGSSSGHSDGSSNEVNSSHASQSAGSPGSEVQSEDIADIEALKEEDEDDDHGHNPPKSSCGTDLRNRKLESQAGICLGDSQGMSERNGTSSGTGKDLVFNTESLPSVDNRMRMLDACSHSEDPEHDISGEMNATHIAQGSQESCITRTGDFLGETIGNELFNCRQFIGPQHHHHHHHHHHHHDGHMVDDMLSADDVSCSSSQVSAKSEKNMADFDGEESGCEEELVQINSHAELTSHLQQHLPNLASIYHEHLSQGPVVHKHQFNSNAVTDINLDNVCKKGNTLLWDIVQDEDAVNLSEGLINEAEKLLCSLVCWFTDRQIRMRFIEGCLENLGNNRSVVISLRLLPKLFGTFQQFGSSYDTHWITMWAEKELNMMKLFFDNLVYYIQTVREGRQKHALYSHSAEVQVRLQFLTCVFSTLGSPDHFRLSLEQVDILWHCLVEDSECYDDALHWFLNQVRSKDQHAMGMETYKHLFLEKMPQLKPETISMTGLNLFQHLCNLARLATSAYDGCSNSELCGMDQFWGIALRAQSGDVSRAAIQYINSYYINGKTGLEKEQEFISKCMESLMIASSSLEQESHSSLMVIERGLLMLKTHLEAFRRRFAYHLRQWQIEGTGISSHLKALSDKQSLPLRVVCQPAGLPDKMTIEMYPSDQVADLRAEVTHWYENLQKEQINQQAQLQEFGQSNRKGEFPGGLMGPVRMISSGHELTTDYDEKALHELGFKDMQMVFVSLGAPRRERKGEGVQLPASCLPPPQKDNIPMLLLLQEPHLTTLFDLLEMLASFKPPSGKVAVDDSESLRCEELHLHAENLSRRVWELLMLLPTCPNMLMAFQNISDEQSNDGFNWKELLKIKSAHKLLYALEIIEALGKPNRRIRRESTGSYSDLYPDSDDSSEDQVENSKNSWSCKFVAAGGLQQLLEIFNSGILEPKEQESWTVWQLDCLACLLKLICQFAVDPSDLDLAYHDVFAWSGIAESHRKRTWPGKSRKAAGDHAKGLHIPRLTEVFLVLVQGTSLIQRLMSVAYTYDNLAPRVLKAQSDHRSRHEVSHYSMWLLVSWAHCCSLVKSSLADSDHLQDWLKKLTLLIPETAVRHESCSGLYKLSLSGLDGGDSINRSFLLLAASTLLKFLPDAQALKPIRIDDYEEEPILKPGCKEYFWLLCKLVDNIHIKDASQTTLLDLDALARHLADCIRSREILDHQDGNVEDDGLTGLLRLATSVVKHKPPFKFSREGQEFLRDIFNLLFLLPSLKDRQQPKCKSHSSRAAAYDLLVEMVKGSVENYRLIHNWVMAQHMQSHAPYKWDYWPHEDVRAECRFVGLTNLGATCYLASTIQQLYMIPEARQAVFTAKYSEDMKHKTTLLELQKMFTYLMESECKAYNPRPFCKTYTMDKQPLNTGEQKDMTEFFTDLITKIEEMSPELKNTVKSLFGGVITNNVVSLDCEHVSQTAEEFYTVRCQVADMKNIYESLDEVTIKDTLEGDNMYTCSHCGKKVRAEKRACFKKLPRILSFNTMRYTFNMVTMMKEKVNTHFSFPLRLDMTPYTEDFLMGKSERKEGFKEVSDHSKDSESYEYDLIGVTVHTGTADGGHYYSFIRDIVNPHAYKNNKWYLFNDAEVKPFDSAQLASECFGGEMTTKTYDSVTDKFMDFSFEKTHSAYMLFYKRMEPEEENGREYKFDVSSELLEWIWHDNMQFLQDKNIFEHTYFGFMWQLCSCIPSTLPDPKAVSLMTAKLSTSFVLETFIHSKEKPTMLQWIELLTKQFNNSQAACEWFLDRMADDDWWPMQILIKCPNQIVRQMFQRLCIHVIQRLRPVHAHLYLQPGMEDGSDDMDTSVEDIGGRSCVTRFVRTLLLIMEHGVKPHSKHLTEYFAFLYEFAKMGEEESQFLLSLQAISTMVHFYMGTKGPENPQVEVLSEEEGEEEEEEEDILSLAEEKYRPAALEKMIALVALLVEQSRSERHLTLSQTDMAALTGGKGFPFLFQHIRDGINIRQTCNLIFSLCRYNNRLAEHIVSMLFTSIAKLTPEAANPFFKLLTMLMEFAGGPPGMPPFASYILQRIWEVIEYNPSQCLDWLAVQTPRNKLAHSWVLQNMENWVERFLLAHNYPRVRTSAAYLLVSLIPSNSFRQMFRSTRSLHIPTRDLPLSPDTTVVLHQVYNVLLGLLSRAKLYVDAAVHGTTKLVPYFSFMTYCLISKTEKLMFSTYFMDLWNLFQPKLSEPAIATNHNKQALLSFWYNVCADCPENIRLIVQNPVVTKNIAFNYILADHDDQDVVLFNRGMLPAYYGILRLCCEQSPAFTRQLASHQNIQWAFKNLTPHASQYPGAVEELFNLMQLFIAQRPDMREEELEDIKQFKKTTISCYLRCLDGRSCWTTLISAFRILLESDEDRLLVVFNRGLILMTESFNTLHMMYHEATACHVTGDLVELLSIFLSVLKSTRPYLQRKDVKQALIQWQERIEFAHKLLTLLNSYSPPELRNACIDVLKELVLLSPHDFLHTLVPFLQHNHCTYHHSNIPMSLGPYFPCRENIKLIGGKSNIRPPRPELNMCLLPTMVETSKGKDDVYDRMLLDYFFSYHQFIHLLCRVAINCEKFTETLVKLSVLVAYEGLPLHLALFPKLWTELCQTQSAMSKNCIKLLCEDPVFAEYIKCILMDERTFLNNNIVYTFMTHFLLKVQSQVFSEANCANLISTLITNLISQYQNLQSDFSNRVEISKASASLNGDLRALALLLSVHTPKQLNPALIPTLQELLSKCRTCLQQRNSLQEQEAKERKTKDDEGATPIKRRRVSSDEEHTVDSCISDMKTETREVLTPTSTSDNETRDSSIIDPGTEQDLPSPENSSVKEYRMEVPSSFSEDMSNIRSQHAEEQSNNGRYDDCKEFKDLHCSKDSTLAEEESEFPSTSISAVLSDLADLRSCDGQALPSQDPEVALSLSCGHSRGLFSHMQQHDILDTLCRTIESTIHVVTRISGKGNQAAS

Cc1ccc(CN(C)C(=O)CCl)o1
inactive: USP34 -0.0329 | USP36 0.0474 | USP38 -0.0916 | USP39 0.287 | USP4 0.0471
